# Assay results taken from US20210230599, “STEM-LOOP COMPOSITIONS AND METHODS FOR INHIBITING INTERLEUKIN-8” (VITRISA THERAPEUTICS, INC., published 2021).
# Biological target: Interleukin-8 (IL8, CXCL8), C-terminal His-tagged (Homo sapiens, UniProt P10145 SEQ:1-72)
# Test: competition; competition TR-FRET
# Settings: tags: C-terminal 6xHis (Sino Biological); ssRNA; 2'-F G, 2'-OMe A/C/U, 5' C6NH2, 3' idT
# Method: Activity of each of these variants were tested using a time resolved competition TR-FRET assay in which the labeled parent Aptamer 3 was competed with increasing concentrations of unlabeled variants for binding to IL8 (FIG. 14). Briefly, 2-fold dilutions of thermally equilibrated aptamers were made in TR-FRET Buffer (50 mM MOPS, pH 7.4, 125 mM NaCl, 5 mM KCl, 50 μM CHAPS, 0.1 mg/mL BSA, 1 mM CaCl₂, and 1 mM MgCl₂). 5 μL of aptamer or control solution was added to 5 μl mix of 10 nM C-terminal His-tagged-IL8, 60 nM ALEXA FLUOR® 647-labeled Aptamer, and 5 nM anti-His-Eu (Perkin Elmer) in a black wall low volume 384 well plate (Greiner). For control, 5 μl of 1000-fold excess of unlabeled parent aptamer or 5 μl TR-FRET buffer alone was added to the mix of ALEXA FLUOR® 647-labeled aptamer, His-IL8, and anti-His-Eu. The plate was covered with a plate seal and subsequently incubated in the dark for 1 hour at room temperature. The plate was read on a Biotek CYTATION™ 5 plate reader. […]
# To better understand the sequence requirements and confirm the stem structures of members of the Aptamer 8 family as determined from sequence covariation analysis from both the primary and secondary (degenerate) selections, a series of variants which included mutations and deletions to the predicted stems (Tables 45 and 46) were synthesized and screened. […]
row,Sequence,binding signal
1,CGGUGGGAAAUGUGAGAUGGGUUACCG,~2.5 fold worse than Aptamer 8
2,CGGCGGGAAAUGUGAGAUGGGUUGCCG,~2.5 fold worse than Aptamer 8
